About 79,000 compounds went through this panel and 15% of them were active in at least one assay; those are over-represented in the sample as a whole. Values without a mark were called inactive. Active and inactive are the calls of the source. No stated cut-off is given here; in the data, active means growth inhibition above about 70%; inactive means the rest.
How the values were obtained:
[1] = NCI Yeast Anticancer Drug Screen. Data for the rad50 strain (AID 155);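 further: 0% = growth of vehicle-only cultures of the same strain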; conditions: S. cerevisiae rad50 strain growth inhibition, hits give high values
Outline: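 Cells are treated with compound, grown, and their growth is then scored against vehicle-only cultures of the same repair-deficient yeast strain.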

[2] = NCI Yeast Anticancer Drug Screen. Data for the mec2-1 strain (AID 157); conditions: S. cerevisiae mec2-1 strain, hits give high values
Outline: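 Compounds were applied to mec2-1 yeast cells. Their growth was then compared with that of vehicle-treated cultures to give growth inhibition.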

[3] = NCI Yeast Anticancer Drug Screen. Data for the sgs1 mgt1 strain (AID 161);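 further: 0% = growth of cultures given vehicle only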; conditions: S. cerevisiae sgs1 mgt1 strain, hits give high values
Outline: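 Compounds are added to genetically altered yeast, and growth is compared with cultures given vehicle alone to give percent inhibition.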

[4] = NCI Yeast Anticancer Drug Screen. Data for the cln2 rad14 strain (AID 165);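 further: 0% = growth equal to vehicle treated cultures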; conditions: S. cerevisiae cln2 rad14 strain, hits give high values
Outline: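 Strain: cln2 rad14 yeast, altered in cell cycle control and DNA damage repair. Read-out: growth inhibition vs vehicle.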

[5] = NCI Yeast Anticancer Drug Screen. Data for the bub3 strain (AID 167); conditions: S. cerevisiae bub3 mutant strain, hits give high values
Outline: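 Part of a panel of yeast mutants defective in DNA damage repair or cell cycle regulation. Each strain is grown with compound, and inhibition is calculated relative to solvent-treated cultures.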

[6] = NCI Yeast Anticancer Drug Screen. Data for the mlh1 rad18 strain (AID 175); conditions: S. cerevisiae mlh1 rad18 strain growth inhibition, hits give high values
Outline: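 A repair-deficient yeast strain is exposed to test compound, and growth is scored relative to vehicle-treated controls.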

[7] = at 5.0 µM (retest, dose inferred, filed as 0.5)
[8] = at 50.0 µM (retest, dose inferred, filed as 5.0)

Row | SMILES | growth inhibition [1, 7] | growth inhibition [1, 8] | growth inhibition ([1]; at 50.0 µM) | growth inhibition [2, 7] | growth inhibition [2, 8] | growth inhibition ([2]; at 50.0 µM) | growth inhibition [3, 7] | growth inhibition [3, 8] | growth inhibition ([3]; at 50.0 µM) | growth inhibition [4, 7] | growth inhibition [4, 8] | growth inhibition ([4]; at 50.0 µM) | growth inhibition [5, 7] | growth inhibition [5, 8] | growth inhibition ([5]; at 50.0 µM) | growth inhibition [6, 7] | growth inhibition [6, 8] | growth inhibition ([6]; at 50.0 µM)
1 | CC(C)=CC[P+](CCCCCC[P+](CC=C(C)C)(c1ccccc1)c1ccccc1)(c1ccccc1)c1ccccc1 | -4% | 9% | 31.6% | -1% | 9% | 40.8% | -3% | 27% | 59.5% | -5% | 16% | 4.75% | -3% | 15% | 48.3% | -1% | 27% | 89.2% (active)
2 | O=C(OCc1ccccc1)c1ccccc1Cl | 3% | 21% | 50.4% | -3% | 0% | 14.1% | 2% | 14% | 40.2% | 4% | -11% | -18.6% | 10% | 19% | 30.9% | 3% | 14% | 82.8% (active)
3 | OCC1CCc2[nH]c3ccccc3c2C1 (configuration not stated) | -159% | -160% | -7.95% | -53% | -59% | -6.55% | -67% | -68% | -4.2% | -56% | -76% | 30.9% | -65% | -58% | 12% | -128% | -123% | 3.5%
4 | FC(F)(F)c1[nH]nc(-c2ccc(Cl)cc2)c1N=NN1CCOCC1 | 98% (active) | 96% (active) | 94.6% (active) | 99% (active) | 94% (active) | 95.8% (active) | 99% (active) | 94% (active) | 95.4% (active) | 99% (active) | 98% (active) | 91.2% (active) | 99% (active) | 98% (active) | 82.5% (active) | 99% (active) | 97% (active) | 93.6% (active)
5 | COC(=O)C1(c2ccc(N(C)C)cc2OC)CCCN(C(=O)Oc2ccccc2[N+](=O)[O-])CCc2c1[nH]c1ccccc21 (configuration not stated) | 69% | 71% (active) | 74.9% (active) | 83% (active) | 80% (active) | 66.8% | 52% | 55% | 72.8% (active) | 39% | 52% | 50.5% | 53% | 85% (active) | 42% | 83% (active) | 88% (active) | 75.2% (active)
6 | Cc1cc(C)c(N2C(=O)C=CC2=O)c(C)c1 | 98% (active) | 98% (active) | 99.7% (active) | 99% (active) | 99% (active) | 99.7% (active) | 99% (active) | 98% (active) | 99.3% (active) | 99% (active) | 98% (active) | 99.2% (active) | 99% (active) | 98% (active) | 99.5% (active) | 98% (active) | 98% (active) | 99.3% (active)
7 | CCN(CC)c1c(C(=O)/C=C/c2ccc(OC)cc2)c(-c2ccccc2)nn(C)c1=O | 17% | 17% | 78.1% (active) | 8% | 8% | 72.5% (active) | 5% | 5% | 69% | 9% | 9% | 77% (active) | -4% | -4% | 71.3% (active) | 8% | 8% | 70.2% (active)
8 | O=[N+]([O-])c1ccc(NNS(=O)(=O)c2ccccc2)c([N+](=O)[O-])c1 | 3% | -7% | 5.85% | -13% | -4% | 16.3% | -3% | 13% | 10.3% | -33% | -17% | -18.2% | 4% | 13% | -2% | 0% | 16% | 13.8%
9 | O=S(=O)(Nc1ccccc1)c1ccccc1C=C(c1ccccc1)c1ccccc1 | 37% | 75% (active) | 85.1% (active) | 35% | 90% (active) | 86% (active) | 46% | 90% (active) | 86.5% (active) | 13% | 84% (active) | 80.3% (active) | 43% | 82% (active) | 80.3% (active) | 81% (active) | 84% (active) | 85.8% (active)
10 | CN(C)c1cc[c]([Sn]([c]2ccc(N(C)C)cc2)([c]2ccc(N(C)C)cc2)[c]2ccc(N(C)C)cc2)cc1 | 0% | 0% | 72.5% (active) | 4% | 4% | 34.1% | -9% | -9% | 37% | -12% | -12% | 34.4% | -12% | -12% | 49.4% | -18% | -18% | 78.8% (active)
11 | CNC(=O)N(C)/N=C/c1ccc([N+](=O)[O-])o1 | 15% | 67% | 84.5% (active) | 4% | 40% | 50.5% | 14% | 78% (active) | 93.5% (active) | 0% | 36% | 54.6% | 17% | 55% | 45.5% | 24% | 76% (active) | 91.8% (active)
12 | O=C1NC(=S)S/C1=C/c1ccc(/C=C2/SC(=S)NC2=O)cc1 | -16% | -3% | 21% | -10% | -14% | 22.6% | -6% | -3% | 9.45% | -19% | -22% | 58.4% | -12% | -12% | 7.75% | -15% | -19% | 28.4%
13 | COc1ccc(CSC(=S)Nc2ccc(Cl)c([N+](=O)[O-])c2)cc1 | 48% | 92% (active) | 88.5% (active) | 50% | 95% (active) | 77.1% (active) | 56% | 99% (active) | 88.4% (active) | 43% | 97% (active) | 9% | 77% (active) | 99% (active) | 21.5% | 79% (active) | 98% (active) | 94.1% (active)
14 | CCn1c2ccccc2c(=O)c2c(OC)ccc(OC)c21 | 2% | 73% (active) | 77.6% (active) | 4% | 51% | -1.7% | 0% | 94% (active) | 81.5% (active) | -1% | 24% | 49.4% | 28% | 75% (active) | 52.6% | -1% | 87% (active) | 89.8% (active)
15 | c1cnc2c(Oc3nc(Oc4cccc5cccnc45)nc(Oc4cccc5cccnc45)n3)cccc2c1 | 1% | 91% (active) | 94% (active) | 30% | 90% (active) | 89.9% (active) | 18% | 76% (active) | 94.1% (active) | 5% | 54% | 84.2% (active) | -2% | 92% (active) | 94% (active) | 30% | 94% (active) | 91.2% (active)
16 | CC(=O)N(C1=CC(=O)c2ccccc2C1=O)c1ccc(Cl)cc1 | 95% (active) | 97% (active) | 96.7% (active) | 92% (active) | 98% (active) | 95% (active) | 95% (active) | 97% (active) | 95.2% (active) | 52% | 98% (active) | 90.8% (active) | 89% (active) | 98% (active) | 90.5% (active) | 92% (active) | 98% (active) | 93.5% (active)
17 | Cc1ccsc1C(=S)Nc1ccc(Cl)c(/C=N/OC(C)C)c1 | 4% | 15% | 32% | 9% | 14% | 19.9% | 7% | 31% | 21.6% | 2% | 17% | 44.8% | 13% | 43% | 23.1% | 12% | 14% | 55.2%
18 | O=C(O)c1c(-c2ccccc2)cc(-c2ccccc2)cc1-c1ccccc1 | 93% (active) | 98% (active) | 99.1% (active) | 90% (active) | 98% (active) | 99.2% (active) | 93% (active) | 99% (active) | 99.3% (active) | 90% (active) | 98% (active) | 97.8% (active) | 88% (active) | 95% (active) | 98.2% (active) | 92% (active) | 98% (active) | 98.9% (active)
19 | Oc1c(N2CCOCC2)cc(-c2cc(N3CCOCC3)c(O)c3ccccc23)c2ccccc12 | 26% | 30% | 82.2% (active) | 35% | 38% | 86.3% (active) | -19% | 9% | 50.3% | 9% | 21% | 42.5% | 16% | 43% | 51.6% | 35% | 39% | 80.5% (active)
